Laboratory results from PubChem BioAssay AID2116 (The Scripps Research Institute Molecular Screening Center, 2009).
Activity calls are given as the source filed them. The rule behind the calls is not given here.

Test system: HEK Patch Clamp Assay
Experiment: activators of mucolipin-3 and mucolipin-2 – cell-based, patch clamp, Fura-2 profiling panel (AID 2116)
Settings: HEK293 cells expressing TRPML3-YFP; patch clamp current at -80 mV

Compound | current density | outcome
Cc1ccc(S(=O)(=O)Nc2ccccc2-c2ccccc2)cc1 | -0.003 nA/pF | inactive; no effect on six other TRP channels
O=S(=O)(Nc1ccccc1N1CCOCC1)c1ccc(Cl)s1 | -0.005 nA/pF | inactive; no effect on six other TRP channels
O=S(=O)(Nc1ccccc1N1CCCCC1)c1ccc(Cl)s1 | -0.004 nA/pF | inactive; no effect on six other TRP channels
O=S(=O)(NC1CCCCC1N1CCOCC1)c1ccc(Cl)cc1 (stereo not given) | -0.003 nA/pF | inactive; no effect on six other TRP channels
Cc1ccc(N2CCN(S(=O)(=O)N3CCCCC3)CC2)c(C)c1 | -0.007 nA/pF | inactive; no effect on six other TRP channels
